Source: PubChem BioAssay (EPA / NIEHS)
Results filed as inconclusive are left out. Active and inactive are the calls of the source. Rule for the calls, unless noted: active = hit-call score of the fitted dose curve at least 0.9, where 1 is the maximum; inactive = score below 0.9.

Columns and labels:
[1] = read-out: Monocyte Chemoattractant Protein-1 (MCP1), CCL2 (gene 6347); assay: BSK_SAg_MCP1: BioMAP Diversity Plus: SAg Assay for Monocyte Chemoattractant Protein-1 (MCP1) Biomarker Activity (AID 2283090); conditions: primary human HUVEC with PBMC; actives raise or lower the signal
Method in brief: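 MCP-1 levels in the endothelial–PBMC SAg co-culture were quantified by ELISA at 24 h post-dosing; both increases and decreases versus DMSO scored. Cytotoxicity monitored by SRB total protein in parallel cultures.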

[2] = read-out: E-selectin (Homo sapiens) (UniProt P16581); assay: BSK_SAg_Eselectin: BioMAP Diversity Plus: SAg Assay for Eselectin Biomarker Activity (AID 2283091); conditions: primary human HUVEC with PBMC; actives raise or lower the signal
Method in brief: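 Human umbilical vein endothelial cells co-cultured with peripheral blood mononuclear cells, SAg system. E-selectin is measured by ELISA 24 h after dosing and fitted bidirectionally against DMSO. Cytotoxicity is checked by SRB staining of parallel cultures.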

[3] = read-out: Monokine induced gamma interferon (MIG), CXCL9 (gene 4283); assay: BSK_SAg_MIG: BioMAP Diversity Plus: SAg Assay for Monokine induced gamma interferon (MIG) Biomarker Activity (AID 2283092); conditions: primary human HUVEC with PBMC; actives raise or lower the signal
Method in brief: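 Values reflect bidirectional fitting of ELISA-measured MIG against DMSO vehicle, taken 24 h after dosing of a co-culture of human umbilical vein endothelial cells and peripheral blood mononuclear cells.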

[4] = BSK_SAg_PBMCCytotoxicity: PBMC Cytotoxicity Assessment in the BioMAP Diversity Plus: SAg Assay (AID 2283093); conditions: primary human HUVEC with PBMC;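 note: PBMC viability measured as Alamar Blue reduction fluorescence at 546/580 nm; fitted both ways against DMSO so a hit may be loss or gain of signal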;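 for AC50: PBMC superantigen activated with SEB plus TSST-1 one hour after compound addition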
Method in brief: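 Compound added to 75,000 PBMC/well for 1 h; SEB and TSST-1 then added at 20 ng/mL final each; 90 h incubation; Alamar Blue 6 h; read 546/580 nm ex/em. Activity fitted bidirectionally relative to DMSO baseline.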

[5] = read-out: Interleukin-8 (IL8), CXCL8 (gene 3576); assay: BSK_SAg_IL8: BioMAP Diversity Plus: SAg Assay for Interleukin-8 (IL8) Biomarker Activity (AID 2283094); conditions: primary human HUVEC with PBMC; actives raise or lower the signal
Method in brief: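 In this co-culture of human umbilical vein endothelium with peripheral blood mononuclear cells, IL-8 is assayed by ELISA at 24 h. DMSO serves as baseline for bidirectional curve fitting.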

[6] = BSK_SAg_Proliferation: Cell Proliferation Assessment in the BioMAP Diversity Plus: SAg Assay (AID 2283095); conditions: primary human HUVEC with PBMC;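 note: relative cell number as total protein by SRB absorbance in sub-confluent culture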
Method in brief: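 Readout is SRB-stained protein (560 nm) in a primary human HUVEC and PBMC co-culture; sub-confluent cultures are read at 96 h. Activity is fitted bidirectionally using DMSO as baseline.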

[7] = BSK_SAg_SRB: Viability Assessment in the BioMAP Diversity Plus: SAg Assay (AID 2283096); conditions: primary human HUVEC with PBMC;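 note: cells read one day after compound addition; hits may be either gain or loss of signal compared with DMSO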
Method in brief: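 Total protein by sulforhodamine B staining, 24 h after dosing, in HUVEC–PBMC co-culture; DMSO-referenced bidirectional fitting.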

[8] = target: Cytochrome P450 2C19 (Homo sapiens) (UniProt P33261); assay: NVS_ADME_hCYP2C19: NovaScreen (NVS) CYP450-related Enzyme Activity (ADME) Assay for human CYP2C19 (AID 2283113; active = hit-call score of the fitted dose curve at least 0.9, where 1 is the maximum;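 note: potency for inhibition seen as loss of fluorescent signal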)
Method in brief: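 Cell-free recombinant human CYP2C19 from insect cells, fluorescent substrate; activity read by fluorescence intensity 1 h after dosing. Primary screen in duplicate at 10 uM; actives retested in concentration series. Signal loss versus acetonitrile negative control.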

[9] = target: human CYP1A1, CYP1A1 (gene 1543) (UniProt P04798); assay: NVS_ADME_hCYP1A1: NovaScreen (NVS) CYP450-related Enzyme Activity (ADME) Assay for human CYP1A1 (AID 2283100; active = hit-call score of the fitted dose curve at least 0.9, where 1 is the maximum)
Sequence of human CYP1A1, CYP1A1 (gene 1543) (P04798 whole entry, looked up): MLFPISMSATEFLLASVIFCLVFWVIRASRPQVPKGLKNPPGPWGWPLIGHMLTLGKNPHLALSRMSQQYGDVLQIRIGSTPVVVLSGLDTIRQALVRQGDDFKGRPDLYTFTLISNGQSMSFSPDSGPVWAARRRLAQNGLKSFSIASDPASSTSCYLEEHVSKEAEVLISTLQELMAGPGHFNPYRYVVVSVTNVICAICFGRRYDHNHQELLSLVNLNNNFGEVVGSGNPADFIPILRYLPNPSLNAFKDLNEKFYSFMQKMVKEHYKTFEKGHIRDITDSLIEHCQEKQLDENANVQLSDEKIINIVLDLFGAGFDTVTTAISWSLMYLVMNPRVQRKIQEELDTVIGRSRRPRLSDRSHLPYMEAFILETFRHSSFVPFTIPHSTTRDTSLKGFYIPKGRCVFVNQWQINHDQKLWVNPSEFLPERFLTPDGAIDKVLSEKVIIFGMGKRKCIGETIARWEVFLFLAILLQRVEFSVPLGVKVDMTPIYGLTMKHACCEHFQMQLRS
Method in brief: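 Recombinant CYP1A1 with a fluorogenic substrate, cell-free, read 1 h after dosing; acetonitrile as negative control. Single-concentration screen at 10 uM in duplicate, then concentration-response up to 20 uM for chemicals meeting ~30% inhibition threshold.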

[10] = target: Cytochrome P450 2C18 (Homo sapiens) (UniProt P33260); assay: NVS_ADME_hCYP2C18: NovaScreen (NVS) CYP450-related Enzyme Activity (ADME) Assay for human CYP2C18 (AID 2283103)
Sequence of Cytochrome P450 2C18 (Homo sapiens) (P33260 whole entry, looked up): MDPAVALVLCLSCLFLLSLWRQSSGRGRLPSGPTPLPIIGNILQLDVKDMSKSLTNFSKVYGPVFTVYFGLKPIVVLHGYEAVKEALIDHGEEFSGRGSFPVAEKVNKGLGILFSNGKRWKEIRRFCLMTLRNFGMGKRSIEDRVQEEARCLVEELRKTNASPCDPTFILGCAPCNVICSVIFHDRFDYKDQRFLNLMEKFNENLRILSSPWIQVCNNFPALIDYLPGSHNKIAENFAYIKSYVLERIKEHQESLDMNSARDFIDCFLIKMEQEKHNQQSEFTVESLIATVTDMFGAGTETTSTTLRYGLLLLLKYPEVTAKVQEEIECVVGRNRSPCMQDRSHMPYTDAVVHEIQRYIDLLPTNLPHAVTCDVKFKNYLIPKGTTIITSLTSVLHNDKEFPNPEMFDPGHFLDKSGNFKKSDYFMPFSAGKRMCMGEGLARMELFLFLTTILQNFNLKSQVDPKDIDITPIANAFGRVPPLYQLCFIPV
Method in brief: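 Cell-free recombinant human CYP2C18 with fluorogenic substrate; fluorescence intensity read 0.5 h after dosing. Single-point screen at 10 uM in duplicate, then concentration-response up to 20 uM; loss of signal fitted against acetonitrile baseline.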

[11] = target: rat CYP1A2, Cyp1a2 (gene 24297) (UniProt P04799); assay: NVS_ADME_rCYP1A2: NovaScreen (NVS) CYP450-related Enzyme Activity (ADME) Assay for rat CYP1A2 (AID 2283115; active = hit-call score of the fitted dose curve at least 0.9, where 1 is the maximum)
Sequence of rat CYP1A2, Cyp1a2 (gene 24297) (P04799 whole entry, looked up): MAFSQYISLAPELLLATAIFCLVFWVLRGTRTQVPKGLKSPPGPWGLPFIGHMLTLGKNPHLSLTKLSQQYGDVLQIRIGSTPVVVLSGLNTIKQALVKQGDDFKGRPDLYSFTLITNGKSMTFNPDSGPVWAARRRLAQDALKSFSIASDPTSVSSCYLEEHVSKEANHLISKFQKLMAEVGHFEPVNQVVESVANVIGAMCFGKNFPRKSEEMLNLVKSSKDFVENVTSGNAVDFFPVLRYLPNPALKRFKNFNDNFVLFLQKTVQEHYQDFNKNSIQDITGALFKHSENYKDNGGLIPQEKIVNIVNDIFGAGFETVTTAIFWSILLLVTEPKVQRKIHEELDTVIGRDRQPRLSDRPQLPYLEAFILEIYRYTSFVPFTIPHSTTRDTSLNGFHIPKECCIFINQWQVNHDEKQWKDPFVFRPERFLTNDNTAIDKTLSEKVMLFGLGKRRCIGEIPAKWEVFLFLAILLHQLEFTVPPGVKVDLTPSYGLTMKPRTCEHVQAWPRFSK
Method in brief: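 Cell-free recombinant rat enzyme with fluorogenic substrate, read by fluorescence intensity 1 hour after dosing. Loss of signal versus acetonitrile negative control; primary screen at 10 uM in duplicate, actives followed in concentration series.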

[12] = target: human CYP19A1, CYP19A1 (gene 1588) (UniProt P11511); assay: NVS_ADME_hCYP19A1: NovaScreen (NVS) CYP450-related Enzyme Activity (ADME) Assay for human CYP19A1 (AID 2283098; active = hit-call score of the fitted dose curve at least 0.9, where 1 is the maximum;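 for AC50: potency for inhibitors seen as loss of fluorescent enzyme signal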)
Sequence of human CYP19A1, CYP19A1 (gene 1588) (P11511 whole entry, looked up): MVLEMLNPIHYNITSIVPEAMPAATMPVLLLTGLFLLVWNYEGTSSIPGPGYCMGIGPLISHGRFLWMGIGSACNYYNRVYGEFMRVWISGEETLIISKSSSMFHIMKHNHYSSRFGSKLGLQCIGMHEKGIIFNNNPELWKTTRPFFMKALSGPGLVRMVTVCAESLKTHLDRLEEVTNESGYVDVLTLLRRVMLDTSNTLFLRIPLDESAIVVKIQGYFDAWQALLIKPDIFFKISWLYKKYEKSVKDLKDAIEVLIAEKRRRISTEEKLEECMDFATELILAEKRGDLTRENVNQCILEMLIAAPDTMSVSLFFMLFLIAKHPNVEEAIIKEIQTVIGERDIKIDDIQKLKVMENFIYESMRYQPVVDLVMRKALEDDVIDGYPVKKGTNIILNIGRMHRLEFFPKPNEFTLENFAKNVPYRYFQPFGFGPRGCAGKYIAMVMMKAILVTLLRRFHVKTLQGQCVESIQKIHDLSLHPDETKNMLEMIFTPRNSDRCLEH
Method in brief: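 Biochem, cell-free; recombinant enzyme + specific substrate; fluorescence intensity at 0.5 h post-dose; 10 uM duplicate primary, conc. series for actives; acetonitrile = negative control/baseline; positive and negative controls on every plate.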

[13] = target: human CYP2D6, CYP2D6 (gene 1565) (UniProt P10635); assay: NVS_ADME_hCYP2D6: NovaScreen (NVS) CYP450-related Enzyme Activity (ADME) Assay for human CYP2D6 (AID 2283107; active = hit-call score of the fitted dose curve at least 0.9, where 1 is the maximum)
Sequence of human CYP2D6, CYP2D6 (gene 1565) (P10635 whole entry, looked up): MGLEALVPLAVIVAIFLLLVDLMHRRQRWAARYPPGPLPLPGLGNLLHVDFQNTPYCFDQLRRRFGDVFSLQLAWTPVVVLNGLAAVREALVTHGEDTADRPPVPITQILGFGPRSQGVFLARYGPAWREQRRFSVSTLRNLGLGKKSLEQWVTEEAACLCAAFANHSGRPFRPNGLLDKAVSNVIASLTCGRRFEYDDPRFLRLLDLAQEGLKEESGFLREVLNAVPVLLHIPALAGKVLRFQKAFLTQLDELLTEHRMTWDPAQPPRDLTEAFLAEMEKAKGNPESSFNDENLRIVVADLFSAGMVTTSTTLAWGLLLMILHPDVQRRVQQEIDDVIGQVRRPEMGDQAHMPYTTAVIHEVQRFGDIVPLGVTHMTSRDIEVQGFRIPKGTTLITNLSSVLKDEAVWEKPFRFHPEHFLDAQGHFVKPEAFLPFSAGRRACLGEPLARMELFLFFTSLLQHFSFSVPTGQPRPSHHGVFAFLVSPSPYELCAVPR
Method in brief: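 Cell-free assay using recombinant human CYP2D6 expressed in insect cells, with a fluorogenic substrate read after 1 h. Primary screen in duplicate at 10 uM; actives followed up in concentration series. Loss of signal fitted relative to acetonitrile.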

[14] = target: human CYP2A6, CYP2A6 (gene 1548) (UniProt P11509); assay: NVS_ADME_hCYP2A6: NovaScreen (NVS) CYP450-related Enzyme Activity (ADME) Assay for human CYP2A6 (AID 2283099; active = hit-call score of the fitted dose curve at least 0.9, where 1 is the maximum)
Method in brief: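 Recombinant human CYP2A6 expressed in insect cells, cell-free; fluorogenic substrate turnover read by fluorescence intensity 0.5 h after dosing. Primary screen 10 uM in duplicate, then concentration-response up to 20 uM; acetonitrile as negative control.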

[15] = target: human CYP2C8, CYP2C8 (gene 1558) (UniProt P10632); assay: NVS_ADME_hCYP2C8: NovaScreen (NVS) CYP450-related Enzyme Activity (ADME) Assay for human CYP2C8 (AID 2283104)
Method in brief: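 Recombinant human CYP2C8 with fluorogenic substrate, 0.5 h, fluorescence intensity; signal loss fitted versus acetonitrile. Screened in duplicate at 10 uM, then actives run in concentration-response up to 20 uM.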

[16] = target: human CYP2J2, CYP2J2 (gene 1573) (UniProt P51589); assay: NVS_ADME_hCYP2J2: NovaScreen (NVS) CYP450-related Enzyme Activity (ADME) Assay for human CYP2J2 (AID 2283106; active = hit-call score of the fitted dose curve at least 0.9, where 1 is the maximum)
Sequence of human CYP2J2, CYP2J2 (gene 1573) (P51589 whole entry, looked up): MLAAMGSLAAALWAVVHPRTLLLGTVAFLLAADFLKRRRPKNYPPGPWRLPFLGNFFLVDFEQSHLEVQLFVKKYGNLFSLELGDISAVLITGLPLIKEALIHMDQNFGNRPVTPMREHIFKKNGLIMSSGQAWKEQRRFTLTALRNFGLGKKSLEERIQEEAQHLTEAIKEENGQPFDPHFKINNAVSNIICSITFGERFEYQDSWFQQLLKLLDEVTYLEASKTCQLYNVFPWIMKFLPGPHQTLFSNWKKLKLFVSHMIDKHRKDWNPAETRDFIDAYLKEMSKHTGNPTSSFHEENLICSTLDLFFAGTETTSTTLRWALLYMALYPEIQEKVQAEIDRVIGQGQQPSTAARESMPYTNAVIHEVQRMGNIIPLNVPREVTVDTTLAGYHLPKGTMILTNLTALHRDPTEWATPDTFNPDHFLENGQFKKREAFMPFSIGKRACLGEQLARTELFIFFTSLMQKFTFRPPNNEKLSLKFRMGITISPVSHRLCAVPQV
Method in brief: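 Cell-free assay of recombinant CYP2J2 with a fluorogenic substrate, read 1 h after dosing; loss of signal versus acetonitrile. Primary screen at 10 uM in duplicate, then concentration-response up to 20 uM for chemicals passing threshold (e.g., 30% inhibition).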

[17] = target: rat CYP2A1, Cyp2a1 (gene 24894) (UniProt P11711); assay: NVS_ADME_rCYP2A1: NovaScreen (NVS) CYP450-related Enzyme Activity (ADME) Assay for rat CYP2A1 (AID 2283114)
Sequence of rat CYP2A1, Cyp2a1 (gene 24894) (P11711 whole entry, looked up): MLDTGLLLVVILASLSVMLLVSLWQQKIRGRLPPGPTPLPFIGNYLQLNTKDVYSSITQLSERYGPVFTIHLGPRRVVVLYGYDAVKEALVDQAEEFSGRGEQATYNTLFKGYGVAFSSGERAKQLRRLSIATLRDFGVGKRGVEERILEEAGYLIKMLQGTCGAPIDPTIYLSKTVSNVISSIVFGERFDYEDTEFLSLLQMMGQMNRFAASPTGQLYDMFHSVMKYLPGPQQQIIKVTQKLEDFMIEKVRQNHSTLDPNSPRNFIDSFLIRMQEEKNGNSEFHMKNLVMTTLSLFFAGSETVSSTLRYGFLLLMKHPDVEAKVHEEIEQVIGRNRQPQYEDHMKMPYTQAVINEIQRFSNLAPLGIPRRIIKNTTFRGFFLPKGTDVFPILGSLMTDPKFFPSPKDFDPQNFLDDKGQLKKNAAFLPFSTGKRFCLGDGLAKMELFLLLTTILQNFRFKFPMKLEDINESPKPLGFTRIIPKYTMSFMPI
Method in brief: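 Recombinant rat CYP2A1, cell-free, fluorogenic substrate turnover read by fluorescence intensity 0.75 h after dosing. Primary screen at 10 uM in duplicate; actives rerun as concentration-response up to 20 uM; loss of signal versus acetonitrile control.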

[18] = target: human CYP2C9, CYP2C9 (gene 1559) (UniProt P11712); assay: NVS_ADME_hCYP2C9: NovaScreen (NVS) CYP450-related Enzyme Activity (ADME) Assay for human CYP2C9 (AID 2283108; active = hit-call score of the fitted dose curve at least 0.9, where 1 is the maximum)
Sequence of human CYP2C9, CYP2C9 (gene 1559) (P11712 whole entry, looked up): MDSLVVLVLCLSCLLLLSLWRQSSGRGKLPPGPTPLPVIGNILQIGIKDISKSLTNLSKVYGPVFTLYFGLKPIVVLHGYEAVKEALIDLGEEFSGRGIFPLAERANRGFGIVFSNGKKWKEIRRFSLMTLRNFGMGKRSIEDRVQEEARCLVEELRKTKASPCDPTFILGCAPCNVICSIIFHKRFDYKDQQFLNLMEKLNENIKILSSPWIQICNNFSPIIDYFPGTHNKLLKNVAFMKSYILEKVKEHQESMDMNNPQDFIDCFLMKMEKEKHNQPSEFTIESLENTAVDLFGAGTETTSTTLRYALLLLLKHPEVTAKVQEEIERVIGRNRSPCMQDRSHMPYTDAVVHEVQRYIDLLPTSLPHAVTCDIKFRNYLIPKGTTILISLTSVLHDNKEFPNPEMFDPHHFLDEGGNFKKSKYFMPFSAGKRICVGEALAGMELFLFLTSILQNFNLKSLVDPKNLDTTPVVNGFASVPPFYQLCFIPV
Method in brief: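 Fluorescence readout of CYP2C9 activity (SF9-expressed human enzyme) at 0.75 h. The primary screen used 10 uM in duplicate, with concentration-response follow-up for actives; acetonitrile was the negative control.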

[19] = target: human CYP4F12, CYP4F12 (gene 66002) (UniProt Q9HCS2); assay: NVS_ADME_hCYP4F12: NovaScreen (NVS) CYP450-related Enzyme Activity (ADME) Assay for human CYP4F12 (AID 2283111; active = hit-call score of the fitted dose curve at least 0.9, where 1 is the maximum)
Method in brief: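 Cell-free fluorescence assay of recombinant human CYP4F12 activity on a specific substrate, read 0.5 h after dosing. Primary screen in duplicate at 10 uM, then concentration series for actives; loss of signal fitted against acetonitrile negative control.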

Measured: AC50

Sequence of E-selectin (Homo sapiens) (P16581 whole entry, looked up): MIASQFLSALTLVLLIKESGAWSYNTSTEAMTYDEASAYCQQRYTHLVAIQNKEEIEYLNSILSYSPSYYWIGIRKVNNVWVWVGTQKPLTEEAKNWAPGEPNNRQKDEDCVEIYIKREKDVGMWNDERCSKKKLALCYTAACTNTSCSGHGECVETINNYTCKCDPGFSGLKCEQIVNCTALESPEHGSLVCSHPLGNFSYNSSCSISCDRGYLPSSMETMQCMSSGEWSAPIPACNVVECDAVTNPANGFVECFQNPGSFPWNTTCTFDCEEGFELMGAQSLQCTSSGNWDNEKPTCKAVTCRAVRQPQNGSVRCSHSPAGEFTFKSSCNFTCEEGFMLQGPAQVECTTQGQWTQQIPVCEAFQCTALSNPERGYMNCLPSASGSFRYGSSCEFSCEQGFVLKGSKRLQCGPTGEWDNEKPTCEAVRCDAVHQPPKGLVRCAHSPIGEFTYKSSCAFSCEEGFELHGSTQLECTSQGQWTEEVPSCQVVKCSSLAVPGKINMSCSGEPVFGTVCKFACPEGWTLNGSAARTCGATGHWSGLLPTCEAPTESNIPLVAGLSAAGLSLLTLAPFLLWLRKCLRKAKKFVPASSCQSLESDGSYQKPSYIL

CCOP(=S)(OCC)Oc1nc(Cl)n(C(C)C)n1
active: [8] 0.317 µM
inactive: [1] | [2] | [3] | [4] | [5] | [6] | [7]

CCOP(=O)(OCC)Oc1nc(Cl)c(Cl)cc1Cl
active: [1] 23.9 µM | [6] 17.1 µM | [7] 20 µM | [9] 7.46 µM | [10] 6.11 µM | [8] 4.09 µM
inactive: [2] | [3] | [4] | [5] | [11]

COC(=O)NS(=O)(=O)c1ccc(N)cc1
inactive: [1] | [2] | [3] | [4] | [5] | [7]

O=C(O)c1c(Cl)ccc2cc(Cl)cnc12
inactive: [1] | [2] | [3] | [4] | [5] | [7]

O=P(O)(O)CCCl
inactive: [1] | [2] | [3] | [4] | [5] | [6] | [7]

CCCC(=NOCC)C1=C(O)CC(CC(C)SCC)CC1=O (stereo not drawn)
inactive: [1] | [2] | [3] | [4] | [5] | [6] | [7]

Clc1cccc(C(Cl)(Cl)Cl)n1
inactive: [1] | [2] | [3] | [4] | [5] | [6] | [7]

CCOC(=O)C(C)OC(=O)c1cc(Oc2ccc(C(F)(F)F)cc2Cl)ccc1[N+](=O)[O-] (stereo not drawn)
inactive: [1] | [3] | [4] | [5] | [12] | [13]
active: [2] 10 µM | [6] 30.9 µM | [7] 14 µM | [8] 4.01 µM

COc1cc(Cl)c(OC)cc1Cl
inactive: [1] | [2] | [3] | [4] | [5] | [7]

COP(=S)(OC)Oc1ccc([N+](=O)[O-])c(C)c1
inactive: [1] | [3] | [4] | [7] | [12] | [15] | [11]
active: [2] 29.6 µM | [5] 29.6 µM | [6] 24.9 µM | [14] 1.98 µM | [10] 2.31 µM | [16] 0.612 µM | [13] 4.59 µM | [8] 0.168 µM | [17] 3.84 µM

CNC(=O)Oc1cccc2ccccc12
inactive: [1] | [2] | [3] | [5] | [7] | [12]
active: [4] 15.9 µM | [6] 22.4 µM

CCCCC(O)(Cn1cncn1)c1ccc(Cl)cc1Cl (stereo not drawn)
active: [2] 22.5 µM | [6] 29.9 µM | [10] 1.59 µM | [18] 0.554 µM | [19] 2.52 µM | [8] 0.426 µM | [17] 1.3 µM
inactive: [1] | [3] | [4] | [5] | [7]

CC1(C)CCC(=Cc2ccc(Cl)cc2)C1(O)Cn1cncn1 (stereo not drawn)
active: [9] 0.908 µM | [10] 2.03 µM | [18] 0.289 µM | [8] 0.252 µM | [17] 1.11 µM
inactive: [1] | [2] | [3] | [4] | [5] | [6] | [7]

CC(C)Nc1nc(Cl)nc(NC(C)C)n1
active: [2] 4.2 µM
inactive: [1] | [3] | [4] | [5] | [6] | [7]

CCSC(=O)N1CCCCCC1
inactive: [1] | [2] | [3] | [4] | [5] | [6] | [7]

CCOc1nc(C(Cl)(Cl)Cl)ns1
inactive: [1] | [3] | [4] | [5] | [6] | [7]
active: [2] 13.3 µM

CCCCC(C#N)(Cn1cncn1)c1ccc(Cl)cc1 (stereo not drawn)
active: [12] 0.789 µM | [9] 10.4 µM | [10] 2.25 µM | [18] 8.72 µM | [8] 0.634 µM | [17] 0.563 µM
not listed: [11] | [14] | [15] | [19]
inactive: all other assays above

COc1cc(OC)nc(NC(=O)NS(=O)(=O)c2ncccc2OCC(F)(F)F)n1
inactive: [1] | [2] | [3] | [4] | [5] | [6] | [7]

C=CCOC(=O)C(C)(C)OC(=O)c1cc(-n2c(=O)cc(C(F)(F)F)n(C)c2=O)ccc1Cl
active: [2] 31.1 µM
inactive: [1] | [3] | [4] | [5] | [6] | [7]

Clc1nc(Cl)nc(Nc2ccccc2Cl)n1
inactive: [1] | [2] | [3] | [4] | [5] | [6] | [7]
